Reference: PubChem BioAssay (NCATS)
Results filed as inconclusive are left out. Calls of active or inactive are those of the source. Calls follow the shape of the dose curve; as a rule, active = well fitted cell-killing curve with a large enough effect; inconclusive = small, poorly fitted or top-dose-only effect, or effect the other way; inactive = no such curve, though single readings can be large or run the other way.

What was measured:
[1] = Quantitative High-Throughput drug screen in 47 multiple myeloma cell lines against the NCATS MIPE library collection: OCIMY7_PLB cell viability assay (AID 1918987); details: OCI-MY7 myeloma viability, CellTiter-Glo ATP, 48 h; viability (% of DMSO): at 45.8 µM (top of the series); also: nearly all actives have a fitted effect of over 65% in size
Summary of the method: (§1)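 500 cells/well per myeloma line exposed to pinned MIPE 4.0 compounds for 48 h at 37 °C, 5% CO2. Viability read as ATP by CellTiter-Glo luminescence, normalised to DMSO-only (100%) and media-only (0%) wells.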

[2] = Quantitative High-Throughput drug screen in 47 multiple myeloma cell lines against the NCATS MIPE library collection: OCIMY5_PLB cell viability assay (AID 1918988); also: nearly all actives have a fitted effect of over 65% in size
Summary of the method: as §1

[3] = Quantitative High-Throughput drug screen in 47 multiple myeloma cell lines against the NCATS MIPE library collection: OPM1_PLB cell viability assay (AID 1918989); also: nearly all actives have a fitted effect of over 40% in size
Summary of the method: as §1

[4] = Quantitative High-Throughput drug screen in 47 multiple myeloma cell lines against the NCATS MIPE library collection: SKMM1_PLB cell viability assay (AID 1919863); details: SKMM1 myeloma viability, CellTiter-Glo ATP, 48 h; viability: active compounds read low; also: nearly all actives have a fitted effect of over 35% in size
Summary of the method: as §1

[5] = Quantitative High-Throughput drug screen in 47 multiple myeloma cell lines against the NCATS MIPE library collection: U266_ATCC cell viability assay (AID 1919864); also: nearly all actives have a fitted effect of over 35% in size
Summary of the method: as §1

[6] = Quantitative High-Throughput drug screen in 47 multiple myeloma cell lines against the NCATS MIPE library collection: XG6_PLB cell viability assay (AID 1919865); also: nearly all actives have a fitted effect of over 40% in size
Summary of the method: as §1

[7] = Quantitative High-Throughput drug screen in 47 multiple myeloma cell lines against the NCATS MIPE library collection: XG1_PLB cell viability assay (AID 1919866); also: nearly all actives have a fitted effect of over 35% in size
Summary of the method: as §1

[8] = Quantitative High-Throughput drug screen in 47 multiple myeloma cell lines against the NCATS MIPE library collection: VP6_DJ cell viability assay (AID 1919867); also: nearly all actives have a fitted effect of over 40% in size
Summary of the method: as §1

[9] = Quantitative High-Throughput drug screen in 47 multiple myeloma cell lines against the NCATS MIPE library collection: PE2_PLB cell viability assay (AID 1919869); also: nearly all actives have a fitted effect of over 35% in size
Summary of the method: as §1

[10] = Quantitative High-Throughput drug screen in 47 multiple myeloma cell lines against the NCATS MIPE library collection: UTMC2_PLB cell viability assay (AID 1919868); details: CellTiter-Glo ATP luminescence, 48 h; viability (% of DMSO control): at 45.8 µM (top of the series); also: nearly all actives have a fitted effect of over 55% in size
Summary of the method: as §1
Potency is read from the fitted curve at half-maximal effect.

CC1(C)C(N(O)C(=O)Nc2ccc(Cl)cc2)N(c2ccc(Cl)cc2)C(=O)N1CC(=O)NN=CC=Cc1ccc([N+](=O)[O-])o1 (stereo not given)
active: Potency [1] 5.9 µM | Potency [2] 7.43 µM | Potency [3] 11.8 µM | Potency [4] 13.2 µM | Potency [5] 10.5 µM | Potency [6] 10.5 µM | Potency [7] 8.33 µM | Potency [8] 8.33 µM | Potency [9] 6.62 µM

O=C(CC12CC3CC(CC(C3)C1)C2)Nc1cccc2nc(NCCNCCO)ccc12
active: Potency [1] 0.743 µM | Potency [2] 11.8 µM | Potency [3] 7.43 µM | Potency [4] 16.6 µM | Potency [5] 23.5 µM | Potency [6] 1.18 µM | Potency [7] 2.96 µM | Potency [8] 4.69 µM | Potency [10] 3.32 µM | Potency [9] 7.43 µM

Cc1cccc(-c2[nH]c(C(C)(C)C)nc2-c2ccc3c(c2)OCO3)n1
active: Potency [1] 9.35 µM | Potency [2] 14.8 µM | Potency [3] 1.87 µM | Potency [4] 20.9 µM | Potency [5] 16.6 µM | Potency [6] 2.96 µM | Potency [7] 1.05 µM | Potency [8] 0.743 µM | Potency [9] 1.18 µM

COc1ccc(-c2cc3nccn3c(Nc3ncccc3C(N)=O)n2)cc1OC
active: Potency [1] 0.148 µM | Potency [2] 3.32 µM | Potency [3] 2.09 µM | Potency [5] 16.6 µM | Potency [6] 1.18 µM | Potency [8] 0.935 µM | Potency [9] 0.59 µM
inactive: viability [4] 103%

NS(=O)(=O)c1cc(Cl)c(Cl)c(S(N)(=O)=O)c1
inactive: Potency [1] | Potency [2] | Potency [3] | Potency [5] | Potency [7] | Potency [8] | Potency [9]

Cc1ccccc1C(=O)c1ccc(Nc2ccc(Br)cc2N)cc1Cl
active: Potency [1] 11.8 µM | Potency [2] 10.5 µM | Potency [3] 16.6 µM | Potency [5] 11.8 µM | Potency [6] 18.7 µM | Potency [8] 16.6 µM | Potency [9] 18.7 µM

CN1N=C(N)c2cn([C@@H]3O[C@H](COP(=O)(O)O)[C@@H](O)[C@@H]3O)c3ncnc1c23
active: Potency [1] 2.09 µM | Potency [2] 0.296 µM | Potency [3] 0.469 µM | Potency [5] 5.26 µM | Potency [10] 0.0235 µM | Potency [9] 0.059 µM

O=S(=O)(NCCNCC=Cc1ccc(Br)cc1)c1cccc2cnccc12
active: Potency [1] 23.5 µM | Potency [2] 14.8 µM | Potency [3] 8.33 µM | Potency [5] 20.9 µM | Potency [6] 2.64 µM | Potency [7] 5.26 µM | Potency [8] 5.26 µM | Potency [10] 7.43 µM | Potency [9] 16.6 µM

Clc1ccc(C2(c3ccc(-c4cn[nH]c4)cc3)CCNCC2)cc1
active: Potency [1] 1.05 µM | Potency [2] 16.6 µM | Potency [3] 2.35 µM | Potency [6] 3.72 µM | Potency [7] 18.7 µM | Potency [8] 13.2 µM | Potency [9] 11.8 µM

COc1cc2nc(-c3cc(F)ccc3O)nc(N[C@@H]3CNC[C@@H]3C(C)(C)O)c2cc1OC
active: Potency [1] 2.64 µM | Potency [2] 13.2 µM | Potency [3] 3.72 µM | Potency [5] 20.9 µM | Potency [6] 0.935 µM | Potency [8] 5.26 µM | Potency [9] 7.43 µM

CC(C)CNc1ccnc(NCc2csc(-c3ccccc3)n2)n1
active: Potency [1] 16.6 µM | Potency [2] 14.8 µM | Potency [3] 11.8 µM | Potency [5] 20.9 µM | Potency [6] 16.6 µM | Potency [7] 16.6 µM | Potency [8] 5.26 µM | Potency [10] 10.5 µM | Potency [9] 18.7 µM

Nc1ncnc2c1ncn2[C@@H]1O[C@H](CO)[C@@H](O)[C@@H]1O
active: viability (% of DMSO) [1] 126% | Potency [2] 16.6 µM | Potency [3] 20.9 µM | Potency [5] 7.43 µM | Potency [6] 2.64 µM | Potency [8] 0.166 µM | Potency [9] 14.8 µM

CCc1cc(-c2n[nH]c(C)c2-c2ccc3c(c2)OCCO3)c(O)cc1O
active: Potency [1] 1.66 µM | Potency [2] 3.72 µM | Potency [3] 6.62 µM | Potency [5] 7.43 µM | Potency [6] 9.35 µM | Potency [7] 4.18 µM | Potency [8] 4.18 µM | Potency [9] 8.33 µM

Cc1nc(C(=O)NCC(=O)O)c(O)c2ccc(Oc3ccccc3)cc12
inactive: Potency [1] | Potency [2] | Potency [3] | Potency [10] | Potency [9]

Nc1ccc(-c2ccc3ncc4ccc(=O)n(-c5cccc(C(F)(F)F)c5)c4c3c2)cn1
active: Potency [1] 0.0209 µM | Potency [2] 0.0332 µM | Potency [4] 0.0053 µM | Potency [5] 0.372 µM

CC(C)Oc1cc(Nc2nc(N[C@@H](C)c3ccc(F)cn3)ncc2Cl)[nH]n1
active: Potency [1] 4.18 µM | Potency [2] 26.4 µM | Potency [3] 3.72 µM | Potency [6] 7.43 µM | Potency [7] 14.8 µM | Potency [8] 7.43 µM | Potency [10] 8.33 µM | Potency [9] 6.62 µM
